From the supplement of paper PMC9262897, “Low-cost anti-mycobacterial drug discovery using engineered E. coli” (Nature Communications, 2022) come the findings set out here.

Counter-ions that a name gives are not always drawn. ± gives the standard deviation of the averaged measurements.

Common to all, as to test: growth (OD600 after 10 h); higher = more growth (less inhibition)
The test system of assay [1] is E. coli TESEC Alr+ wild-type control. The settings on record: compound 0.1 mM; raw OD600 reference: median of DMSO wells 0.241, cell-free background 0.041. The method, then:
(§1)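 TESEC Mtb Alr E. coli, or the Alr+ wild-type control, in 384-well plates with Prestwick library compounds at 0.1 mM and 1% DMSO, across arabinose induction levels of 1E3 to 1E7 nM. Growth is read as OD600 after 10 h at 37 °C in triplicate biological replicates.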

In assay [2] the test system is E. coli TESEC Mtb Alr. The note with it: compound 0.1 mM. The method, then:
as §1

In assay [3] the test system is E. coli TESEC Mtb Asd. The settings on record: compound 0.1 mM. The method, then:
(§2)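 TESEC E. coli strains in which the native enzyme is deleted and replaced by arabinose-inducible Mtb Asd, DapB, CysH or TrpD, each grown in its selective medium. Strains were screened against the Prestwick library at 0.1 mM and 1% DMSO in 384-well format at low and high arabinose induction. Growth is read as OD600 after 10 h in triplicate.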

Assay [4] has as its system E. coli TESEC Mtb DapB. The note with it: compound 0.1 mM. How it is done: as §2
The test system of assay [5] is E. coli TESEC Alr+ wild-type control. The note with it: compound 0.1 mM; raw OD600 reference: median of DMSO wells 0.49, cell-free background 0.052. The method, then: (§3)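 TESEC Mtb Alr E. coli (ΔaraC ΔtolC ΔentC Δalr ΔdadX, arabinose-inducible Mtb Alr) or the Alr+ wild-type control strain, grown in defined M9-fructose medium without D-alanine in 96-well plates with Prestwick library compounds at 0.1 mM and 1% DMSO. Low Alr induction is 0.1 µM arabinose and high induction is 10 mM arabinose.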

In assay [6] the test system is E. coli TESEC Mtb Alr. The settings on record: compound 0.1 mM. How it is done:
as §3
The source holds these as a separate data set.

Where [7] appears, read: arabinose 1000 nM, raw OD600 reference: median of DMSO wells 0.294, cell-free background 0.041.
Setting [8] is: arabinose 10000 nM, raw OD600 reference: median of DMSO wells 0.264, cell-free background 0.041.
The mark [9] stands for this setting: arabinose 100000 nM, raw OD600 reference: median of DMSO wells 0.201, cell-free background 0.041.
Where [10] appears, read: arabinose 1000000 nM, raw OD600 reference: median of DMSO wells 0.193, cell-free background 0.041.
The mark [11] stands for this setting: arabinose 10000000 nM, raw OD600 reference: median of DMSO wells 0.146, cell-free background 0.041.
[12] abbreviates: arabinose induction (level): High, raw OD600 reference: median of DMSO wells 0.331, cell-free background 0.041.
Setting [13] is: arabinose induction (level): Low, raw OD600 reference: median of DMSO wells 0.417, cell-free background 0.041.
Setting [14] is: arabinose induction (level): High, raw OD600 reference: median of DMSO wells […], cell-free background 0.041.
The mark [15] stands for this setting: arabinose induction (level): Low, raw OD600 reference: median of DMSO wells 0.227, cell-free background 0.041.
Setting [16] is: arabinose 100 nM, raw OD600 reference: median of DMSO wells 0.413, cell-free background 0.052.
Where [17] appears, read: arabinose 10000000 nM, raw OD600 reference: median of DMSO wells […], cell-free background 0.052.

As to `CCN1CCC[C@H]1CNC(=O)c1c(O)c(Cl)cc(Cl)c1OC` [Raclopride], the growth in assay [1] turned out to be 0.173 ± 0.014; in assay [2] (setting [7]), 0.16 ± 0.01; in assay [2] (setting [8]), 0.148 ± 0.017; in assay [2] (setting [9]), 0.14 ± 0.014; in assay [2] (setting [10]) it was 0.107 ± 0.0082; in assay [2] (setting [11]), 0.172 ± 0.0058. The growth in assay [3] (setting [12]) stood at 0.13 ± 0.013; in assay [3] (setting [13]), 0.133 ± 0.014; in assay [4] (setting [14]) it was 0.173 ± 0.013; in assay [4] (setting [15]), 0.166 ± 0.019; in assay [5], 0.391 ± 0.075; in assay [6] (setting [16]) it was 0.395 ± 0.038. The growth in assay [6] (setting [17]) came to 0.175 ± 0.027.
With `CC(C)NC[C@@H](O)COc1cccc2ccccc12` [(R)-Propranolol hydrochloride], the growth in assay [1] amounted to 0.205 ± 0.01; in assay [2] (setting [7]) it was 0.262 ± 0.0043; in assay [2] (setting [8]), 0.291 ± 0.0066; in assay [2] (setting [9]), 0.186 ± 0.015; in assay [2] (setting [10]), 0.216 ± 0.028; in assay [2] (setting [11]), 0.142 ± 0.0024. Besides, the growth in assay [3] (setting [12]) amounted to 0.263 ± 0.076; in assay [3] (setting [13]), 0.2622 ± 0.0023; in assay [4] (setting [14]) it was 0.193 ± 0.01; in assay [4] (setting [15]), 0.212 ± 0.027; in assay [5] it was 0.58 ± 0.019; in assay [6] (setting [16]), 0.4273 ± 0.0035. This compound also returned a growth in assay [6] (setting [17]) of 0.326 ± 0.012.
As to `NS(=O)(=O)c1cc2c(cc1Cl)N=CNS2(=O)=O` [Chlorothiazide], the growth was 0.254 ± 0.0047 in assay [1]; 0.29 ± 0.0056 in assay [2] (setting [7]); 0.268 ± 0.0056 in assay [2] (setting [8]); 0.212 ± 0.021 in assay [2] (setting [9]); 0.183 ± 0.0053 in assay [2] (setting [10]); 0.1414 ± 0.00081 in assay [2] (setting [11]). The growth in assay [3] (setting [12]) is 0.433 ± 0.014; in assay [3] (setting [13]), 0.447 ± 0.045; in assay [4] (setting [14]), 0.193 ± 0.006; in assay [4] (setting [15]) it was 0.239 ± 0.024; in assay [5], 0.494 ± 0.032; in assay [6] (setting [16]) it was 0.403 ± 0.014. Also, in assay [6] (setting [17]), the growth turned out to be 0.354 ± 0.0098.
For `Clc1ccc2c(c1)CCc1cccnc1C2=C1CCNCC1` [Desloratadine], the growth in assay [1] was found to be 0.2 ± 0.015; in assay [2] (setting [7]), 0.211 ± 0.0061; in assay [2] (setting [8]) it was 0.256 ± 0.0088; in assay [2] (setting [9]), 0.163 ± 0.0094; in assay [2] (setting [10]), 0.153 ± 0.0064; in assay [2] (setting [11]) it was 0.145 ± 0.0037. For the same compound, the growth is 0.149 ± 0.023 in assay [3] (setting [12]); 0.251 ± 0.026 in assay [3] (setting [13]); 0.216 ± 0.033 in assay [4] (setting [14]); 0.215 ± 0.031 in assay [4] (setting [15]); 0.545 ± 0.014 in assay [5]; 0.398 ± 0.0076 in assay [6] (setting [16]). In assay [6] (setting [17]), this compound registered a growth of 0.288 ± 0.016.
